Values joined by “and” are separate entries in the source; they are usually repeats but may differ in a detail not shown here. Equal values may be shown once. Read-outs that look alike come from different tables or passages of the source.
Experiments:
[1] = tested on: PAK4; conditions: concentration: 1 μM, replicates: in singlicate, n = 1
[2] = tested on: PAK6; conditions: concentration: 1 μM, replicates: in singlicate, n = 1
[3] = tested on: PAK7; conditions: concentration: 1 μM, replicates: in singlicate; n = 1
[4] = tested on: T1, PCTK1; conditions: concentration: 1 μM, replicates: in singlicate; n = 1
T1 construct: gene CDK16

[5] = tested on: T2, PCTK2; conditions: concentration: 1 μM, replicates: in singlicate, n = 1
T2 construct: gene CDK17

[6] = tested on: T3, PCTK3; conditions: concentration: 1 μM, replicates: in singlicate, n = 1
T3 construct: gene CDK18

[7] = tested on: PDGFRA; conditions: concentration: 1 μM, replicates: in singlicate, n = 1
[8] = tested on: PDGFRB; conditions: concentration: 1 μM, replicates: in singlicate, n = 1
[9] = tested on: PDPK1; conditions: concentration: 1 μM, replicates: in singlicate, n = 1
[10] = tested on: PFTAIRE2; conditions: concentration: 1 μM, replicates: in singlicate, n = 1
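Also: KINOMEscan kinase panel screen.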

Row | SMILES | %Inh ([1]; 1 µM) | %Inh ([2]; 1 µM) | %Inh [3] [%] | %Inh [4] [%] | %Inh ([5]; 1 µM) | %Inh ([6]; 1 µM) | %Inh ([7]; 1 µM) | %Inh ([8]; 1 µM) | %Inh ([9]; 1 µM) | %Inh ([10]; 1 µM) | %Inh [1] [%] | %Inh [2] [%] | %Inh [5] [%] | %Inh [6] [%] | %Inh [7] [%] | %Inh [8] [%] | %Inh [9] [%] | %Inh [10] [%]
1 | Cl.Cl.Cl.Fc1ccc(-c2ncn(C3CCNCC3)c2-c2ccnc(Nc3ccccc3)n2)cc1 [SB-238039] | 9% and 12% | 0% and 11% | 10 | 0 | 0% and 4% | 0% and 6% | 0% and 26% | 52% and 13% | 6% and 0% | 0% and 21% | – | – | – | – | – | – | – | –
2 | Nc1nccc(-c2c(-c3ccc(F)cc3)ncn2C2CCN(CC(F)(F)F)CC2)n1 [SB-236560] | – | – | 0 | 1 | – | – | – | – | – | – | 16 | 0 | 0 | 0 | 3 | 0 | 0 | 23
3 | COCCNC(=O)c1ccc(-c2cc(C(=O)NC3CC3)cc(F)c2C)cc1 [GW868318] | – | – | 24 | 8 | – | – | – | – | – | – | 20 | 18 | 0 | 20 | 32 | 51 | 8 | 0
4 | Cn1cc(-c2ccc3c(c2)CCN3C(=O)Cc2ccccc2Cl)c2c(N)ncnc21 [GSK2608885] | – | – | 23 | 7 | – | – | – | – | – | – | 0 | 13 | 0 | 0 | 78 | 99.9 | 23 | 14
5 | Cl.Nc1ncnc2occ(-c3ccc(NC(=O)Nc4cc(C(F)(F)F)ccc4F)cc3)c12 [SB-707548] | – | – | 26 | 11 | – | – | – | – | – | – | 9 | 6 | 80 | 67 | 99.8 | 100 | 33 | 68
6 | C[C@@H](Oc1cc(-n2cnc3ccc(NC(=O)NC(C)(C)C)cc32)sc1C(N)=O)c1ccccc1Cl [GSK346294] | – | – | 29 | 0 | – | – | – | – | – | – | 0 | 2 | 9 | 14 | 4 | 22 | 0 | 11
7 | CC(C)Oc1ccc2c(-c3ccnc(Nc4ccc(N5CCN(C)CC5)cc4)n3)cnn2n1 [GW696155] | – | – | 44 | 99.3 | – | – | – | – | – | – | 47 | 56 | 93.5 | 60 | 55 | 97.2 | 27 | 34
8 | COc1cc2c(cc1OC[C@@H](O)CO)ncc1c3ccc(C#N)cc3[nH]c21 | – | – | 11 | 0 | – | – | – | – | – | – | 0 | 0 | 0 | 0 | 99.2 | 91.4 | 8 | 6
9 | NCC(NC(=O)c1cc(-c2cn[nH]c2)c(-c2ccnc3[nH]ccc23)s1)c1ccccc1.O=C(O)C(F)(F)F.O=C(O)C(F)(F)F (stereo not shown) [GSK1325775] | – | – | 74 | 15 | – | – | – | – | – | – | 50 | 74 | 9 | 0 | 26 | 61 | 0 | 17
10 | Cc1c2ccc(N(C)c3ccnc(Nc4cccc(S(N)(=O)=O)c4)n3)cc2nn1Cc1ccccc1.Cl.Cl [GW787226] | – | – | 10 | 0 | – | – | – | – | – | – | 0 | 0 | 0 | 4 | 99.7 | 100 | 0 | 0
11 | CCc1nc(-c2cccc(C)c2)c(-c2ccnc(NCc3ccccc3)c2)s1 | – | – | 0 | 0 | – | – | – | – | – | – | 22 | 11 | 13 | 0 | 30 | 39 | 3 | 7
12 | O=c1cc(N2CCOCC2)nc2n(Cc3cccc4ccccc34)ccn12 [GSK2333389] | – | – | 0 | 2 | – | – | – | – | – | – | 0 | 0 | 0 | 7 | 0 | 6 | 10 | 29
13 | O=C(Nc1cccc(-c2nn3ncccc3c2-c2ccnc(Nc3cccc(C(F)(F)F)c3)n2)c1)c1c(F)cccc1F [GSK299495] | – | – | 0 | 6 | – | – | – | – | – | – | 0 | 0 | 0 | 23 | 0 | 99.7 | 0 | 0
14 | O=C(NCCNc1ccnc(Nc2ccc(F)cc2)n1)c1cc2ccccc2s1 [GSK1379874] | – | – | 0 | 0 | – | – | – | – | – | – | 0 | 0 | 0 | 0 | 0 | 26 | 0 | 17
15 | O=C1NC(=O)C(N2CCc3ccccc32)=C1c1cccc(Cl)c1 [SB-408010] | – | – | 6 | 0 | – | – | – | – | – | – | 13 | 13 | 0 | 16 | 9 | 5 | 0 | 0
16 | O=C(NCCNc1ccnc(Nc2ccc(F)cc2)n1)Nc1ccccc1F [GSK1379880] | – | – | 0 | 0 | – | – | – | – | – | – | 0 | 0 | 16 | 14 | 0 | 70 | 7 | 21
